The subject of assay [1] is DLD1. Briefly: cell viability (CellTiter-Glo) relative to plate median (fraction of plate median); higher = more viable cells. The following applies: 5 µM; treatment time 24 h; reporter: 7TFP. The method in brief: (§1)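 After seeding in 384-well plates, colorectal cancer cell lines carrying stable lentiviral TCF/Wnt firefly luciferase reporters (7TFP or TCF4/Wnt) were left 24 h. Library compounds were then added at a final 5 µM for 24 h. A Tecan F500 reader measured firefly luciferase or CellTiterGlo luminescence on parallel plates, with each well normalised to the plate median by webcellHTS2 (additive, no log transformation), and two independent replicates averaged.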
On the technique in general: ATP-based viability assays read luminescence as a measure of living cells.

A further assay deals with HCT116. Described as above. The following applies: 5 µM; treatment time 24 h; reporter: TCF4/Wnt. The method in brief: as §1
Assay [2] deals with SW480. The description is as above. The note with it: 5 µM; treatment time 24 h; reporter: 7TFP. The gist of the method:
as §1

The test system of assay [3] is DLD1. The experiment in a line: TCF/Wnt firefly luciferase reporter signal relative to plate median (fraction of plate median); higher = higher Wnt reporter signal. The note with it: 5 µM; treatment time 24 h; reporter: 7TFP. The gist of the method:
as §1

Assay [4] relates to SW480. The assay is described as above. The following applies: 5 µM; treatment time 24 h; reporter: 7TFP. The method in brief: as §1

± gives the standard deviation of the averaged measurements.

Regarding `O=C(NC(=O)c1c(F)cccc1F)Nc1cc(Cl)c(OC(F)(F)C(F)C(F)(F)F)cc1Cl` (stereo not given), the results for the cell viability in the assay on DLD1 [1], with HCT116 and with SW480 [2] were 0.985 ± 0.05, 0.984 ± 0.066 and 0.987 ± 0.013, respectively. Moreover, the entries for the “TCF/Wnt firefly luciferase reporter signal” value in the assay with DLD1 [3] and in the assay with SW480 [4] were 0.907 ± 0.028 and 1.03, respectively.

On to `CNC(=O)Oc1ccc2c(c1)[C@]1(C)CCN(C)[C@@H]1N2C`, for which the values for the cell viability in the assay with DLD1 [1], in the assay with HCT116 and in the assay with SW480 [2] were 0.948 ± 0.0071, 0.889 ± 0.12 and 0.966 ± 0.047, respectively. In addition, the “TCF/Wnt firefly luciferase reporter signal” value in the assay on DLD1 [3] is 1.08 ± 0.12; in the assay on SW480 [4] it was 0.989 ± 0.072.

Regarding `Oc1ccc2c3c1O[C@H]1[C@@H](O)CC[C@@]4(O)[C@@H](C2)N(CC2CCC2)CC[C@]314`, the cell viability worked out at 1 ± 0.067 in the assay with DLD1 [1], 1 ± 0.014 in the assay on HCT116 and 0.942 ± 0.082 in the assay with SW480 [2]. Further, the “TCF/Wnt firefly luciferase reporter signal” value in the assay on DLD1 [3] was found to be 0.979 ± 0.03; in the assay on SW480 [4], 1.06 ± 0.064.

With `CC1=CC(=O)c2c(O)cccc2C1=O`, the cell viability with DLD1 [1] turned out to be 0.0607 ± 0.019; in the assay with HCT116 it was 0.229 ± 0.24; in the assay with SW480 [2] it was 0.404 ± 0.51. The “TCF/Wnt firefly luciferase reporter signal” value in the assay on DLD1 [3] came to 0.0412 ± 0.032; with SW480 [4], 0.157 ± 0.19.

As for `CSc1nc(NC(C)C)nc(NC(C)C)n1`, the results for the cell viability with DLD1 [1], with HCT116 and in the assay on SW480 [2] were 0.9725 ± 0.0035, 0.92 ± 0.11 and 1 ± 0.014, respectively. Also, the “TCF/Wnt firefly luciferase reporter signal” value with DLD1 [3] came out at 1.06; in the assay on SW480 [4], 1.07 ± 0.014.

As to `COc1ccc(C(=O)O)cc1OC`, the cell viability with DLD1 [1] stood at 0.902 ± 0.18; in the assay with HCT116 it was 1.04 ± 0.098; in the assay with SW480 [2], 0.984 ± 0.023. The “TCF/Wnt firefly luciferase reporter signal” value in the assay with DLD1 [3] was determined as 0.949 ± 0.087; in the assay with SW480 [4], 0.9985 ± 0.0021.

As for `N#C/C(=C\c1cccc(O)c1)C(=O)O` [alpha-CYANO-3-HYDROXYCINNAMIC ACID], the figures for the cell viability in the assay with DLD1 [1], in the assay on HCT116 and in the assay with SW480 [2] were 1.05 ± 0.028, 1.01 ± 0.033 and 1.04 ± 0.028, respectively. For the same molecule, the “TCF/Wnt firefly luciferase reporter signal” value came out at 1.15 ± 0.18 in the assay with DLD1 [3] and 1.02 ± 0.014 in the assay with SW480 [4].

`CC(C)CC(N(C)C)C1(c2ccc(Cl)cc2)CCC1` (stereo not given): the cell viability in the assay with DLD1 [1] was 0.917 ± 0.072; with HCT116, 0.924 ± 0.013; with SW480 [2] it was 1.02 ± 0.042. Moreover, the “TCF/Wnt firefly luciferase reporter signal” value worked out at 0.991 ± 0.042 with DLD1 [3] and 0.87 ± 0.073 in the assay with SW480 [4].

As to `COc1cc2c(cc1OC)[C@@H]1C(=O)c3ccc4c(c3O[C@@H]1CO2)CC(C(C)C)O4` (stereo not given in full), the cell viability with DLD1 [1] came to 0.963 ± 0.11; with HCT116 it was 0.685 ± 0.14; in the assay on SW480 [2], 0.9715 ± 0.0092. Moreover, the figures for the “TCF/Wnt firefly luciferase reporter signal” value in the assay with DLD1 [3] and with SW480 [4] were 0.84 ± 0.0042 and 0.842, respectively.

Consider `Oc1cccc2cccnc12`, for which the cell viability in the assay with DLD1 [1] is 0.9665 ± 0.0035; with HCT116, 0.967 ± 0.075; with SW480 [2] it was 1.1 ± 0.028. Also, the “TCF/Wnt firefly luciferase reporter signal” value in the assay on DLD1 [3] was determined as 1.03 ± 0.09; in the assay with SW480 [4] it was 0.793 ± 0.037.

In the case of `C/C=C/c1ccc2c(c1)OCO2`, the cell viability with DLD1 [1] was 0.951 ± 0.13; with HCT116, 0.998 ± 0.059; in the assay on SW480 [2], 0.986 ± 0.049. In addition, the “TCF/Wnt firefly luciferase reporter signal” value with DLD1 [3] stood at 1.04 ± 0.17; with SW480 [4] it was 1.05 ± 0.1.

Regarding `OC1CCCCC1N1CCC(c2ccccc2)CC1` (stereo not given), the cell viability in the assay on DLD1 [1] worked out at 0.98 ± 0.0042; with HCT116, 0.922 ± 0.069; with SW480 [2], 1.04 ± 0.021. Moreover, the “TCF/Wnt firefly luciferase reporter signal” value is 0.867 ± 0.1 in the assay on DLD1 [3] and 0.92 ± 0.022 in the assay on SW480 [4].

Take `COC(=O)NC(=S)Nc1ccccc1NC(=S)NC(=O)OC`: the cell viability with DLD1 [1] is 0.944 ± 0.071; in the assay with HCT116, 0.966 ± 0.09; in the assay with SW480 [2] it was 0.973 ± 0.0071. Further, the “TCF/Wnt firefly luciferase reporter signal” value amounted to 1.17 ± 0.042 in the assay on DLD1 [3] and 1.02 ± 0.31 in the assay with SW480 [4].

With `C/C=C(/C)C(=O)O[C@H]1CC[C@@]2(C)[C@@H]3CC[C@H]4[C@]5(O)C[C@H](O)[C@@]6(O)[C@@H](CN7C[C@@H](C)CC[C@H]7[C@@]6(C)O)[C@]5(O)C[C@]42O[C@]13O`, the cell viability with DLD1 [1] was 0.9805 ± 0.0064; with HCT116, 0.892 ± 0.06; in the assay on SW480 [2], 1.04 ± 0.064. For the same molecule, the “TCF/Wnt firefly luciferase reporter signal” value with DLD1 [3] was determined as 1.16 ± 0.064; in the assay on SW480 [4], 1.185 ± 0.0071.

Regarding `O=C1C=C2C(=CCOC2O)O1` (stereo not given), the cell viability with DLD1 [1] is 0.883 ± 0.19; in the assay on HCT116, 0.606 ± 0.2; in the assay on SW480 [2], 0.9575 ± 0.0064. Moreover, the “TCF/Wnt firefly luciferase reporter signal” value in the assay on DLD1 [3] is 0.993 ± 0.18; in the assay on SW480 [4], 0.499 ± 0.025.

The values above are taken from the supplement of paper PMC6522484.
